The list is not random: actives were taken first. Their share in the collection is about 4.5%.
GRIN3A LBD mod: modulators (binders) of human NR3A ligand-binding domain. 340,000 tested, 2.5% active. Tm shift relative to glycine control, % at 25 µM. NR3A LBD differential scanning fluorimetry, Tm shift; 0% = protein alone, 100% = glycine-bound protein;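 active means melting temperature shift of at least 10% of the positive control shift, at one fixed dose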
dFosB act-1: mouse delta FosB homodimer activation; activation, % at 25 µM; 340,000 tested, 0.99% active; purified delta FosB, TAMRA-CDK5 oligo fluorescence polarization; percent of positive-control signal above neutral wells;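 active means mean activation above about 17%, with every replicate also reaching it, limit read from the data, passing the limit was not always enough; inconclusive means only one of the two conditions met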
Target sequence (P13346 whole entry, looked up): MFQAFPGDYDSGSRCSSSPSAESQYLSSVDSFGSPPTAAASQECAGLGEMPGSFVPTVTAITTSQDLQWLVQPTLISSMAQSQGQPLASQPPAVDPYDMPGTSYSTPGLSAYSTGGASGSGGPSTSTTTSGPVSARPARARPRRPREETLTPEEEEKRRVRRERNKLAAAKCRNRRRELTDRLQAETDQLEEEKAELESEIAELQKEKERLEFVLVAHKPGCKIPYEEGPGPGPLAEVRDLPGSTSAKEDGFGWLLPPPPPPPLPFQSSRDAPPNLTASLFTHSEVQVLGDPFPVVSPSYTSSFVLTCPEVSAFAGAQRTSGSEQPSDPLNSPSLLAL
EBNA-1 inhibitor: blocks EBNA-1 binding to DNA; 300,000 tested, 0.34% active; AID 1950; inhibition, % at 14.8 µM; EBNA-1 DNA binding, fluorescence polarization; in the data active means inhibition above about 28%
ZTA DNA inh: counter-screen for EBNA-1 inhibitors: inhibitors of Epstein-Barr virus ZTA. ZTA-DNA binding, fluorescence polarization. 320,000 tested, 0.15% active. P03206. inhibition, % at 11 µM; in the data active means inhibition above about 33%
Target sequence (P03206 whole entry, looked up): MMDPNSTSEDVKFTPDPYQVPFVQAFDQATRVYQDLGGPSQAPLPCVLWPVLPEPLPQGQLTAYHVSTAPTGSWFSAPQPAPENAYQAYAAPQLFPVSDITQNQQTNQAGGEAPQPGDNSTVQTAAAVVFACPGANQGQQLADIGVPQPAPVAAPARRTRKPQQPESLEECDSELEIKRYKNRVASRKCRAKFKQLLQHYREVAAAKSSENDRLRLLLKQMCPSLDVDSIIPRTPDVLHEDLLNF
TPT1 inhibitor: C. albicans TPT1 enzyme inhibition; recombinant caTPT1, FP RNA substrate dephosphorylation; inhibition, % at 5 µM; 300,000 tested, 0.81% active; AID 1962;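 active means inhibition above the mean of all tested compounds plus 3 SD, set per screening campaign, cut at about 24% in these data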;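 further: plate controls were DMSO alone for no effect and ferristatin control at 100 nM for full effect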
Rpn11 inh: inhibitors of human proteasome Rpn11; O00487; human 26S proteasome, Ub4-pepOG fluorescence polarization; 20S core pre-blocked with epoxomicin; inhibition, % at 20 µM; 360,000 tested, 0.59% active; AID 588493;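 active means inhibition at 20 µM, scaled to each plate's controls, above about 33%, limit read from the data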
dFosB act-2: enhances mouse delta FosB homodimer binding to DNA; shares compounds with dFosB act-1; purified delta FosB, TAMRA-CDK5 oligo fluorescence polarization; normalised: neutral wells 0, positive control 100; activation, % at 24.9 µM; 2,400 tested, under 10 active;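 active means highest replicate activation at or above 34% and every replicate reaching that threshold; inconclusive means meets only one of the two criteria; inactive means meets neither criterion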;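 further: higher polarization means more probe DNA bound by delta FosB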
The depositor's hits bear a star; u = inconclusive; x = not tested or not shown.

SMILES	GRIN3A LBD mod	dFosB act-1	EBNA-1 inhibitor	ZTA DNA inh	TPT1 inhibitor	Rpn11 inh	dFosB act-2
N=C1C(c2nc3ccccc3s2)=C(O)CN1NC(=O)c1c[nH]c2ccccc12	-6	27*	2	20	-1	34	-2
CC(C(=O)Nc1ccc(Br)cc1)N(C)CC(=O)NCc1ccco1 (stereo unspecified)	0	-1	x	11	x	0	x
CCCn1nc(C(=O)Nc2cc(S(=O)(=O)Nc3ccc(OC)cc3)ccc2O)c2ccccc2c1=O	27*	21*	x	x	x	7	2
CCCn1cc(S(=O)(=O)c2ccc(OC)cc2)c(=O)c2cc(OC)ccc21	0	-8	-4	-1	-1	1	x
CCc1cccc(NC(=O)CC2Oc3ccccc3NC2=O)c1 (stereo unspecified)	1	21*	7	11	2	-3	0
CC(=O)N1CCCc2cc(S(=O)(=O)N3CCCC(C(=O)Nc4ccccc4C)C3)ccc21 (stereo unspecified)	-4	-9	-3	9	-1	-2	x
Cc1ccccc1CC(=O)N1CCCC1	0	7	-10	-7	0	-1	x
O=C(CNc1ccc2ccccc2c1)N/N=C/c1ccc([N+](=O)[O-])o1	-1	31*	-22	-17	-1	4	4
C#CCOCCOCCOCCNc1nc(N2CCN(C(=O)Cn3cc(CCCN=C(N)N)nn3)CC2)nc(N2CCN(C(=O)[C@H]([C@@H](C)CC)n3cc(CCCCN)nn3)CC2)n1	7	4	0	-10	-2	8	x
COc1ccc(CC(=O)N(C)c2ccccc2)cc1S(=O)(=O)N1CCOCC1	x	x	x	x	x	3	x
O=C(COC(=O)c1cccnc1Nc1ccccc1F)NCc1ccc2c(c1)OCO2	-10	55*	24	11	3	12	3
COc1cc(CCC(=O)Nc2ccc(S(=O)(=O)NC3=NCCCCC3)cc2)cc(OC)c1OC	-1	-10	-1	-11	-1	4	x
COc1ccc(/C=N/NC(=O)CN(C2=NS(=O)(=O)c3ccccc32)c2ccccc2)cc1OC	-4	3	15	-11	0	-1	x
CCN(CC)P(=O)(Nc1ccc(C)cc1Br)c1ccc(N(C)C)cc1NC(=O)c1ccco1 (stereo unspecified)	-5	0	1	-3	-3	16	x
Nc1nonc1-n1nnc(C(=O)N/N=C/c2cccnc2)c1CSC1=NCCS1	-2	-16	-8	5	0	4	x
Cc1ccc(S(=O)(=O)N2CCN(C(=O)C(Cc3ccccc3)NC(=O)c3ccccc3)CC2)cc1 (stereo unspecified)	1	23*	x	-6	x	1	3
Cc1ccc2[nH]c(=O)c(-c3nc4cc(C)ccn4c3NCc3ccco3)cc2c1	0	32*	-2	-5	4	-2	-5
Cc1ccc(-c2cc(C(=O)NCc3ccc4c(c3)OCO4)[nH]n2)c(O)c1C	8	21*	7	11	1	-1	-2
COc1ccc(C2c3c(ncn(Cc4ccco4)c3=N)Oc3ccc4ccccc4c32)cc1 (stereo unspecified)	-1	45*	19	8	5	12	-1
COc1ccc(NC(=O)c2cc(CN3C(=O)c4ccccc4C3=O)ccc2OC)cn1	4	18*	0	-11	-11	-8	9
Fc1ccc(Nc2nc(Oc3ccc4c(c3)OCO4)nc(N3CCOCC3)n2)c(F)c1	-1	61*	-5	-6	-2	-4	-3
Cn1c(SCC(=O)c2ccc3c(c2)NC(=O)CO3)nc2ccccc21	-1	39*	-1	6	2	-3	10
Cc1cc(OCC(=O)N(Cc2cccs2)C2CCS(=O)(=O)C2)ccc1Cl (stereo unspecified)	2	-18	-2	4	-1	-2	x
O=C(COC(=O)C1C2CC3OC(=O)C1C3C2)Nc1ccc(Br)cc1 (stereo unspecified)	0	-7	1	-1	4	-2	x
Cn1c(=O)c2cc(NC(=O)NCCc3cccs3)ccc2n1Cc1ccccc1	x	x	x	x	x	-1	x
SMILES	GRIN3A LBD mod	dFosB act-1	EBNA-1 inhibitor	ZTA DNA inh	TPT1 inhibitor	Rpn11 inh	dFosB act-2
C#CCOCCOCCOCCNc1nc(N2CCN(C(=O)CCCCCCCCCCNC(=O)[C@H](CO)n3cc(CCCSC)nn3)CC2)nc(N2CCN(C(=O)CCCCCCCCCCNC(=O)[C@@H]([C@H](C)O)n3cc(C)nn3)CC2)n1	x	x	3	14	-4	x	x
CN(C)S(=O)(=O)n1cnc([C@@H]2[C@H]3C(=O)OC[C@@H]3C[C@@]23N=CN(Cc2ccccc2)C3=O)c1	-3	-7	x	-7	x	0	x
COc1ccc(NC(=O)c2cc(-c3ccc4c(c3)OCO4)on2)cc1	-1	26*	-11	-5	0	2	-1
CCOc1ccc(NS(=O)(=O)c2ccc(C(=O)NCC(c3ccc(OC)cc3)N3CCCC3)cc2)cc1 (stereo unspecified)	4	24*	-4	-2	3	9	6
Cc1[nH]c2ccccc2c1C(=O)C(=O)Nc1ccc2c(c1)OCO2	1	-6	8	9	1	0	x
Cc1nnc2ccc(-c3cccc(NC(=O)Cc4cccs4)c3)nn12	-3	-32	9	-7	2	8	x
NS(=O)(=O)c1ccc(CCNC(=O)COC(=O)c2nc(Cl)ccc2Cl)cc1	0	-8	x	-9	x	8	x
C#CCn1c(=NC(=O)c2sc3ccccc3c2Cl)sc2cc(S(N)(=O)=O)ccc21	9	77*	35*	4	4	0	-1
Cc1cc(OC(C)C(=O)NNC(=O)Nc2ccc(F)cc2F)cc(C)c1Cl (stereo unspecified)	-3	-2	9	11	0	5	x
CCC(C)NC(=O)Cn1c(=O)n(CCCCCC(=O)Nc2ccccc2)c(=O)c2sccc21 (stereo unspecified)	3	18*	-15	7	0	-8	0
CC(=O)Nc1ccc(NC(=S)NC(=O)c2oc3ccccc3c2C)cc1	-1	7	3	3	-1	-1	x
NC(=O)c1nsc(C(=O)N(c2cccc(O)c2)C(C(=O)NC2CCCC2)c2ccc(Cl)cc2)c1N (stereo unspecified)	-3	71*	-6	5	-1	9	1
CCC1CCC(C(=O)NC(C(=O)Nc2ccc3c(c2)OCCO3)C(C)C)CC1 (stereo unspecified)	0	24*	-5	-14	-1	-1	9
CN(C)CCCN1C(=O)c2cccc3c(Br)ccc(c23)C1=O	0	32*	6	1	-7	-31	3
COC(=O)[C@]1(C)N[C@H](CN(C)C(=O)NC(C)C)[C@@H]2C(=O)N(Cc3ccccc3)C(=O)[C@@H]21	5	-2	x	x	x	-3	x
